Measured values published in PubChem BioAssay (EPA / NIEHS).
Activity calls are given as the source filed them. How the source made its calls: active means hit-call score of the fitted dose curve at least 0.9, where 1 is the maximum; inactive means score below 0.9.

How the values were obtained:
Conditions in all cases: mRNA level, 48 h; actives raise or lower the signal
[1] = read-out: Apolipoprotein A-V (APOA5) gene, APOA5 (gene 116519); test: LTEA_HepaRG_APOA5: Life Technologies and Expression Analysis (LTEA) Assay for Apolipoprotein A-V (APOA5) gene using HepaRG (AID 2283474)
How it was run: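 Readout is APOA5 transcript level by qRT-PCR on Fluidigm dynamic arrays, normalized to three housekeeping genes. HepaRG cultures received chemicals for 48 h at up to 100 uM (half-log steps, 0.5% DMSO), with gain or loss scored relative to DMSO.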

[2] = read-out: Apoptosis regulator Bcl-2 (Homo sapiens) (UniProt P10415); test: LTEA_HepaRG_BCL2: Life Technologies and Expression Analysis (LTEA) Assay for Bcl-2 gene using HepaRG (AID 2283475);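 further: BCL2 transcript by TaqMan qRT-PCR normalised to ACTB GAPDH and POLR2A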
How it was run: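 Expression change of BCL2 mRNA in HepaRG after 48 h dosing, quantified by TaqMan qRT-PCR against three endogenous controls. Concentration-response used eight points up to 100 uM, vehicle 0.5% DMSO.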

[3] = read-out: Bcl-2 (BID) gene, BID (gene 637); test: LTEA_HepaRG_BID: Life Technologies and Expression Analysis (LTEA) Assay for Bcl-2 (BID) gene using HepaRG (AID 2283476)
How it was run: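 Gain or loss of BID expression is fitted relative to 0.5% DMSO vehicle. Human HepaRG liver cells received a 48 h chemical exposure over an eight-point concentration range.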

[4] = read-out: Caspase-3 (Homo sapiens) (UniProt P42574); test: LTEA_HepaRG_CASP3: Life Technologies and Expression Analysis (LTEA) Assay for cysteine-aspartic acid protease (CASP3) using HepaRG (AID 2283477)
How it was run: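 Read-out is CASP3 mRNA level by TaqMan qRT-PCR in human HepaRG cells after 48 h chemical exposure. Eight half-log concentrations topping at 100 uM were tested in 0.5% DMSO; gain or loss was fitted relative to DMSO.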

[5] = read-out: Cytochrome P450 (CYP24A1), CYP24A1 (gene 1591); test: LTEA_HepaRG_CYP24A1: Life Technologies and Expression Analysis (LTEA) Assay for Cytochrome P450 (CYP24A1) using HepaRG (AID 2283478)
How it was run: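 HepaRG, 48 h chemical exposure, 8-pt half-log CRC from 100 uM, 0.5% DMSO vehicle, duplicates. Endpoint: CYP24A1 mRNA by Fluidigm TaqMan qRT-PCR, normalized ACTB/GAPDH/POLR2A; gain/loss fit vs DMSO.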

[6] = read-out: cysteine-aspartic acid protease (CASP8), CASP8 (gene 841); test: LTEA_HepaRG_CASP8: Life Technologies and Expression Analysis (LTEA) Assay for cysteine-aspartic acid protease (CASP8) using HepaRG (AID 2283480)
How it was run: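 Differentiated HepaRG cells in serum-free induction medium, 48 h exposure, eight-point half-log series from 100 uM in 0.5% DMSO, duplicates. CASP8 mRNA by qRT-PCR, normalized to ACTB, GAPDH, POLR2A; bidirectional fit versus DMSO.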

[7] = read-out: Cytochrome P450 (CYP2B6), CYP2B6 (gene 1555); test: LTEA_HepaRG_CYP2B6: Life Technologies and Expression Analysis (LTEA) Assay for Cytochrome P450 (CYP2B6) using HepaRG (AID 2283481)
How it was run: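 HepaRG cells plated 48 h, switched to serum-free induction medium, then dosed 48 h (8 points, half-log from 100 uM, 0.5% DMSO). RNA isolated; CYP2B6 expression measured by qRT-PCR; gain or loss fitted relative to DMSO.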

[8] = read-out: CYP2C8 (gene 1558); test: LTEA_HepaRG_CYP2C8: Life Technologies and Expression Analysis (LTEA) Assay for CYP2C8 using HepaRG (AID 2283483)
How it was run: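 Differentiated HepaRG cells in serum-free induction medium exposed 48 h in duplicate to 8 half-log concentrations from 100 uM in 0.5% DMSO. CYP2C8 mRNA by qRT-PCR normalized to ACTB, GAPDH, POLR2A; bidirectional fit versus DMSO.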

[9] = read-out: CYP2C9 (gene 1559); test: LTEA_HepaRG_CYP2C9: Life Technologies and Expression Analysis (LTEA) Assay for CYP2C9 using HepaRG (AID 2283484)
How it was run: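 Differentiated human HepaRG cells in serum-free induction medium were exposed 48 h to chemicals in 8-point half-log series from 100 uM (0.5% DMSO), in duplicate. CYP2C9 mRNA was measured by qRT-PCR, normalized to ACTB/GAPDH/POLR2A, with bidirectional fitting versus DMSO.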

[10] = read-out: CYP2E1 (gene 1571); test: LTEA_HepaRG_CYP2E1: Life Technologies and Expression Analysis (LTEA) Assay for CYP2E1 using HepaRG (AID 2283485)
How it was run: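 Differentiated HepaRG cells were treated in duplicate for 48 h with chemicals in 0.5% DMSO, from 100 uM downward in half-log dilutions. RNA was then analysed by qRT-PCR for CYP2E1 induction or loss.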

[11] = read-out: CYP4A11 (gene 1579); test: LTEA_HepaRG_CYP4A11: Life Technologies and Expression Analysis (LTEA) Assay for CYP4A11 using HepaRG (AID 2283486)
How it was run: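 HepaRG, 48 h chem exposure, 8 conc (100 uM top, half-log), 0.5% DMSO vehicle; qRT-PCR readout, housekeeping-gene normalized; bidirectional curve fit vs DMSO baseline.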

[12] = read-out: Cytochrome P450 3A4 (Homo sapiens) (UniProt P08684); test: LTEA_HepaRG_CYP3A4: Life Technologies and Expression Analysis (LTEA) Assay for CYP3A4 using HepaRG (AID 2283487)
How it was run: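 HepaRG, 48 h exposure, 8-pt CRC from 100 uM (half-log), 0.5% DMSO, duplicates; serum-free induction medium. Readout: CYP3A4 mRNA, qRT-PCR, ACTB/GAPDH/POLR2A normalization. Bidirectional fit vs DMSO.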

[13] = read-out: DNA damage-inducible transcript 3 (DDIT3), DDIT3 (gene 1649); test: LTEA_HepaRG_DDIT3: Life Technologies and Expression Analysis (LTEA) Assay for DNA damage-inducible transcript 3 (DDIT3) using HepaRG (AID 2283488)
How it was run: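 Changes in DDIT3 transcript, in either direction relative to 0.5% DMSO vehicle, were quantified by TaqMan qRT-PCR after 48 h chemical exposure of HepaRG cells at 8 concentrations, maximum 100 uM.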

[14] = read-out: Pro-epidermal growth factor (Homo sapiens) (UniProt P01133); test: LTEA_HepaRG_EGF: Life Technologies and Expression Analysis (LTEA) Assay for Epidermal growth factor (EGF) using HepaRG (AID 2283489)
How it was run: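 HepaRG, 48 h dosing, 100 uM top, half-log x8, 0.5% DMSO. Readout: TaqMan qRT-PCR (Fluidigm array), housekeeping-normalized. Gain or loss of signal fit vs DMSO.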

[15] = read-out: Ezrin (EZR), EZR (gene 7430); test: LTEA_HepaRG_EZR: Life Technologies and Expression Analysis (LTEA) Assay for Ezrin (EZR) using HepaRG (AID 2283491)
How it was run: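 Read-out is EZR transcript level by qRT-PCR, normalized to three housekeeping genes and fitted bidirectionally against the DMSO control. Human HepaRG cells received test chemicals for 48 h at eight half-log concentrations up to 100 uM in 0.5% DMSO.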

[16] = read-out: Cytochrome P450 3A7 (Homo sapiens) (UniProt P24462); test: LTEA_HepaRG_CYP3A7: Life Technologies and Expression Analysis (LTEA) Assay for CYP3A7 using HepaRG (AID 2283492)
How it was run: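 Human HepaRG liver cells, 48 h post-plating, switched to serum-free induction medium and exposed in duplicate for 48 h. Dosing: 100 uM top, half-log dilutions, 8 points, 0.5% DMSO vehicle. Read-out: CYP3A7 mRNA, gain or loss fitted against DMSO baseline.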

[17] = read-out: CYP3A5 (gene 1577); test: LTEA_HepaRG_CYP3A5: Life Technologies and Expression Analysis (LTEA) Assay for CYP3A5 using HepaRG (AID 2283493)
How it was run: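 mRNA induction or loss of CYP3A5 assessed in HepaRG after 48 h dosing, 100 uM top concentration, duplicate wells; TaqMan qRT-PCR with ACTB, GAPDH, POLR2A normalization; 0.5% DMSO as negative control.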

[18] = read-out: Cytochrome P450 (CYP1A2), CYP1A2 (gene 1544); test: LTEA_HepaRG_CYP1A2: Life Technologies and Expression Analysis (LTEA) Assay for Cytochrome P450 (CYP1A2) using HepaRG (AID 2283479)
How it was run: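 CYP1A2 transcript induction or loss, quantified by Fluidigm qRT-PCR against three housekeeping genes, was fitted bidirectionally against 0.5% DMSO controls. Human HepaRG cells received eight half-log concentrations from 100 uM over 48 h.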

[19] = read-out: Early growth response protein 1 (EGR1) transcription factor, EGR1 (gene 1958); test: LTEA_HepaRG_EGR1: Life Technologies and Expression Analysis (LTEA) Assay for Early growth response protein 1 (EGR1) transcription factor using HepaRG (AID 2283490)
How it was run: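 Differentiated HepaRG cells in serum-free induction medium exposed 48 hours, duplicate, to 8 half-log concentrations up to 100 uM in 0.5% DMSO. EGR1 mRNA measured by TaqMan qRT-PCR, normalized to ACTB, GAPDH, POLR2A; bidirectional fit versus DMSO.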

Measured: AC50

Sequence of Caspase-3 (Homo sapiens) (P42574 whole entry, looked up): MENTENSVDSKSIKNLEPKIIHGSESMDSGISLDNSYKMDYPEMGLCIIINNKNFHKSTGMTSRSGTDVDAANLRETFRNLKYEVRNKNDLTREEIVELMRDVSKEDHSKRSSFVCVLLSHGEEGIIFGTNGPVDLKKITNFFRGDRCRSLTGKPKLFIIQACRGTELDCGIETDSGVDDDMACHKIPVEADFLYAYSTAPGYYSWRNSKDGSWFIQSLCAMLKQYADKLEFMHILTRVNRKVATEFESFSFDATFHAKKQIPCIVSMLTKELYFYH
Sequence of Cytochrome P450 3A4 (Homo sapiens) (P08684 whole entry, looked up): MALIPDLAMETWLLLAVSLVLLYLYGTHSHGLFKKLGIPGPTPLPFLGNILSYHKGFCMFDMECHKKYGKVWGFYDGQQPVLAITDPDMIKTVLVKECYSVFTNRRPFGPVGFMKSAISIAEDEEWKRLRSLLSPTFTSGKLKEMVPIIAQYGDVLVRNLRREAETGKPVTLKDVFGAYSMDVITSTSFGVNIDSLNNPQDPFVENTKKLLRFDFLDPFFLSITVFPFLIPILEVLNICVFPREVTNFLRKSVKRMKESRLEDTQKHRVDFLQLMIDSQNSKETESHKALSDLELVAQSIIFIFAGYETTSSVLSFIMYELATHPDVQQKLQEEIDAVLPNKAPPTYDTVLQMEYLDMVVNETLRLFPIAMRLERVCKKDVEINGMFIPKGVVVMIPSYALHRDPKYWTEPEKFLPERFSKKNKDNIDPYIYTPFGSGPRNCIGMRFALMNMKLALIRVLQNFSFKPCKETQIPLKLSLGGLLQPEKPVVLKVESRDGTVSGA
Sequence of Apoptosis regulator Bcl-2 (Homo sapiens) (P10415 whole entry, looked up): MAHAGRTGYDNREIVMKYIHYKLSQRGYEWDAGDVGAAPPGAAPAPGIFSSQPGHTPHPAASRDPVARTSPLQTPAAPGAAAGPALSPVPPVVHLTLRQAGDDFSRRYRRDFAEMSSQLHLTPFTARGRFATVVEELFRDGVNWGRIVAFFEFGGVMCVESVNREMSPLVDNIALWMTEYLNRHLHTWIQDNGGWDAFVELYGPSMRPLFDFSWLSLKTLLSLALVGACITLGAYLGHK
Sequence of Cytochrome P450 3A7 (Homo sapiens) (P24462 whole entry, looked up): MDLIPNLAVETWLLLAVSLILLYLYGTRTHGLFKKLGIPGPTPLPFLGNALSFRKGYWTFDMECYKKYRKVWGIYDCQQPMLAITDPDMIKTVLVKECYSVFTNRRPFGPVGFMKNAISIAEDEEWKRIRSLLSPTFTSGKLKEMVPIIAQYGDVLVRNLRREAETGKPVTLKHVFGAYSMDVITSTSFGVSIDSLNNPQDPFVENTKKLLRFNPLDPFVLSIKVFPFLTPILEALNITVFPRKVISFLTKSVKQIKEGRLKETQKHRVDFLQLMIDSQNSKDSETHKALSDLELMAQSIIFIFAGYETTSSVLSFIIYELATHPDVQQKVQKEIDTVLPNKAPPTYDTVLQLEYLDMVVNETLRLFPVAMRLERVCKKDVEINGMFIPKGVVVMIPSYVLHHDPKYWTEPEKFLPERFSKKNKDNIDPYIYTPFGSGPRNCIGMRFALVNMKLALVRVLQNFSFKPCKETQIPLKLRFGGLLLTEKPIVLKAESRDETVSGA

COP(=O)(NC(C)=O)SC (configuration not stated)
not listed: [18] | [19]
inactive: all other assays above

COc1cc(OC)nc(Sc2cccc(Cl)c2C(=O)O)n1
active: [10] 29.7 µM | [12] 50 µM
not listed: [8] | [19]
inactive: all other assays above

CCOP(=S)(OCC)SCCSCC
active: [7] 7.58 µM | [12] 22.2 µM
not listed: [8] | [19]
inactive: all other assays above

COc1cccc(C(=O)NN(C(=O)c2cc(C)cc(C)c2)C(C)(C)C)c1C
active: [18] 18.7 µM | [7] 1.16 µM | [8] 3.61 µM | [10] 23.5 µM | [12] 1.81 µM | [16] 5.42 µM
not listed: [19]
inactive: all other assays above

CCc1cccc(C)c1N(C(=O)CCl)C(C)COC (configuration not stated)
active: [7] 14.2 µM | [10] 50 µM | [12] 11.3 µM
not listed: [8]
inactive: all other assays above
